For 21 compounds, outcome and AC50 results are on record in PubChem BioAssay (EPA / NIEHS).

Records with an inconclusive call do not appear. The source made the active and inactive calls. Rule for the calls, unless noted: active = hit-call score of the fitted dose curve at least 0.9, where 1 is the maximum; inconclusive = response in the unintended direction; inactive = score below 0.9.

Usually AC50 stands for the midpoint of the concentration-response curve, whichever way the signal moves.

The first test relates to SRY-box transcription factor 17 (SOX17) Protein Expression, Deisenroth Lab, SOX17 (gene 64321). Put plainly: CCTE_Deisenroth_DEVTOX-GLR_legacy_Sox17: (Legacy) CCTE's DevTox GLR-Endo Assay Evaluation of SRY-box transcription factor 17 (SOX17) Protein Expression, Deisenroth Lab (AID 2284341; active = hit-call score of the fitted dose curve at least 0.9, where 1 is the maximum; inactive = score below 0.9). The following applies: actives raise or lower the signal. The gist of the method: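 Endoderm-differentiation readout in RUES2-GLR human pluripotent cells at 48 h, concentrations spanning 1 nM - 200 uM. Sox17-positive cells divided by total cell count; gain or loss relative to DMSO solvent control, n=4 experimental replicates.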
On to `OB(O)O`, for which the compound was called inactive. For the compound `CC(C)(c1ccc(O)cc1)c1ccc(O)cc1`, the AC50 was 51.4 µM (active). As to `CCCCC(CC)COC(=O)c1ccccc1C(=O)O` (stereo not given), the AC50 was 100 µM (active).

Tested on in the next test: not listed separately
As to the kind of experiment: CCTE_Mundy_HCI_iCellGluta_NOG_NeuriteCount: CCTE's Neurite Outgrowth Assay in iCellGluta cells for Neurite Count, Mundy Lab (AID 2284342).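 Note: chemical exposure about 48 hours starting 2 hours after plating.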
Settings: not given
For the compound `CSC(=O)c1cccc2nnsc12`, the call was inactive. Regarding `C#CCOC(=O)[C@@H](C)Oc1ccc(Oc2ncc(Cl)cc2F)cc1`, the half-maximal activity concentration (AC50) is 34 µM (active).

Turning to `CCN(CC)C(=O)c1cccc(C)c1`, the compound was classed as inactive.

For `Cc1nn(C)c(Oc2ccccc2)c1C=NOCc1ccc(C(=O)OC(C)(C)C)cc1`, the AC50 is 1.39 µM (active).

Consider `S=C(S)NCCNC(=S)S.[Mn+2].[S-]C([S-])=NCCN=C([S-])[S-].[Zn+2]`, for which the result was inactive. Regarding `CCCN(CCC)C(=O)SCC`, the call was inactive.

The test system of the next test is SERPINA7 (gene 6906). As to the kind of experiment: CCTE_GLTED_hTBG: CCTE's human Thyroxine-binding Globulin (TBG) Inhibition Assay, Great Lakes Toxicology and Ecology Division (GLTED) Lab (AID 2284343).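 Note: active chemicals lower fluorescence versus DMSO baseline by displacing probe.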
Settings: not given
The procedure, abridged:
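Steps: combine TBG with chemical; incubate 2 hours so that disruptors release ANSA; record fluorescence (380 ex, 475 em). Loss of signal was fitted against DMSO controls.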
On to `O=C(c1ccccc1)C1CCCCC1`, for which the AC50 was 50 µM (active). The same measure, in the same setting: the value for `O=C(O)C1(C(=O)Nc2ccc(Cl)cc2Cl)CC1` was 66 µM (active); that for `N#CSCSc1nc2ccccc2s1` was 33.2 µM (active); that for `CCN(Cc1c(F)cccc1Cl)c1c([N+](=O)[O-])cc(C(F)(F)F)cc1[N+](=O)[O-]` was 0.62 µM (active).

As for `CC(C)(c1ccc(O)cc1)c1ccc(O)cc1`, the AC50 was 12.4 µM (active). For `O=C(Nc1ccc([N+](=O)[O-])cc1Cl)c1cc(Cl)ccc1O`, the call was inactive. Consider `CCCN(CCC)c1c([N+](=O)[O-])cc(C(F)(F)F)c(N)c1[N+](=O)[O-]`, for which the half-maximal activity concentration (AC50) is 0.322 µM (active). Same read-out and setting: the value for `COC(=O)CSc1cc(N=c2sc(=O)n3n2CCCC3)c(F)cc1Cl` was 25.9 µM (active); that for `CCCCC(CC)COC(=O)c1ccccc1C(=O)O` (stereo not given) was 18.3 µM (active); that for `COc1c(Cl)ccc(Cl)c1C(=O)O` was 47.7 µM (active).

`CC(C)CCCCCCc1ccc(O)cc1`: the AC50 is 5.2 µM (active).

A further test deals with SRY-box transcription factor 2 (SOX2) Protein Expression, Deisenroth Lab, SOX2 (gene 6657). Put plainly: CCTE_Deisenroth_DEVTOX-GLR_legacy_Sox2: (Legacy) CCTE's DevTox GLR-Endo Assay Evaluation of SRY-box transcription factor 2 (SOX2) Protein Expression, Deisenroth Lab (AID 2284346; active = hit-call score of the fitted dose curve at least 0.9, where 1 is the maximum; inactive = score below 0.9).
Settings: not given
The procedure: CCTE_Deisenroth_DEVTOX-GLR_legacy assay is a cell-based, multiplex-readout assay that uses RUES2-GLR, a human pluripotent cell line, with measurements taken at 48 hours after chemical dosing in a 384-well microplateCCTE_Deisenroth_DEVTOX-GLR_legacy_Sox2 is one of 4 assay components calculated from the CCTE_Deisenroth_DEVTOX-GLR_legacy assay that measures an increase in the percentage of cells in an ectodermal or pluripotent state. It is designed to make measurements of inducible reporter a form of fluorescent protein induction as detected with optical fluorescence microscopy. Percentage Sox2+ cells are determined by calculating the number of Sox2+ cells divided by cell count. A cell is Sox2+ if the cell Sox2 mean intensity is 5x BMAD above the directed endoderm control median cell Sox2 mean. The assay endpoint was analyzed with bidirectional fitting with the 0.2% DMSO control median percent Sox2 in the CCTE_Deisenroth_DEVTOX-GLR_Endo assay subtracted.Data from the assay component CCTE_Deisenroth_DEVTOX-GLR_legacy_Sox2 was analyzed into 1 assay endpoint. This assay endpoint, CCTE_Deisenroth_DEVTOX-GLR_legacy_Sox2, was analyzed in the positive analysis fitting direction relative to DMSO as the negative control and baseline activity. Using a type of inducible reporter, gain-of-signal activity can be used to understand changes in gene expression. Furthermore, this assay endpoint can be referred to as a secondary readout, because this assay has produced multiple assay endpoints where this one serves as a measure of pluripotency or ectoderm differentiation. To generalize the intended target to other relatable targets, this assay endpoint is annotated to the transcription factor intended target family, where the subfamily is SRY-related HMG-box.
All assay protocols are aligned to the DevTox GLR-Endo assay workflow. […] Cell identification and mean biomarker fluorescence intensities are calculated with image analysis software to determine the total cell counts for viability assessment and the biomarker expression frequency for each lineage-dependent assay. […]
As for `OB(O)O`, the compound was classed as inactive. Turning to `CC(C)(c1ccc(O)cc1)c1ccc(O)cc1`, the half-maximal activity concentration (AC50) is 50.7 µM (active). Take `CCCCC(CC)COC(=O)c1ccccc1C(=O)O` (stereo not given): the compound was called inactive.

Tested on in another test: not listed separately
Put plainly: CCTE_Deisenroth_H295R-HTRF_384WELL_ESTRADIOL: CCTE's H295R-HTRF Assay Evaluation of Estradiol Concentration, Deisenroth Lab (AID 2284361; active = hit-call score of the fitted dose curve at least 0.9, where 1 is the maximum; inactive = score below 0.9). The settings on record: actives raise or lower the signal. The procedure:
CCTE_Deisenroth_H295R-HTRF_384WELL assay is a cell-based, multiplex-readout assay that uses H295R, a human adrenocortical carcinoma cell line, with measurements taken at 48 hours after chemical dosing in a 384-well microplateCCTE_Deisenroth_H295R-HTRF_384WELL_ESTRADIOL is one of 3 assay components calculated in the CCTE_Deisenroth_H295R-HTRF_384WELL assay (2 hormones and 1 viability components). It is designed to make measurements of hormone induction, a form of inducible reporter, as detected with Homogenous Time Resolved Fluorescence immunoassay technology.This assay endpoint, CCTE_Deisenroth_H295R-HTRF_384WELL_ESTRADIOL, was analyzed with bidirectional fitting relative to DMSO as the negative control and baseline of activity. Using a type of inducible reporter, gain or loss-of-signal activity using Homogenous Time Resolved Fluorescence technology was used to understand synthesis of estradiol in the H295R cell line at 48hr of chemical exposure. To generalize the intended target to other relatable targets, this assay endpoint is annotated to the steroid hormone intended target family, where the subfamily is estrogens.
(§1) Standard operating procedures for the cell culture medium, maintenance, expansion, and cryopreservation of the NCI-H295R adrenocortical carcinoma adherent cell line were adopted directly from guideline specifications7,13. The assay workflow follows a three-day protocol consistent with the paradigm defined in OECD TG 456 and U.S. EPA OCSPP Guideline 890.1550. On day 0, cells are plated in 384-well microplates and acclimated for 24 hours. On Day 1, test chemicals are dispensed into separate 384-well microplates in a nine-point 2X dilution series (0.002 - 200 uM). Without aspirating the growth medium on the assay plates, test chemical suspension is dispensed to achieve a final 1X nominal concentration. Each chemical is run in technical triplicate at a final dilution series of 0.001 - 100 uM. On Day 3, following a 48-hour incubation period with test chemical, the conditioned medium samples are collected and transferred to 384-well sample storage plates. HTRF direct immunoassay technology is employed to detect E2 and T analytes in H295R conditioned medium. HTRF assays for E2 and T are performed with matched conditioned medium samples according to the manufacturer's protocol. Fluorescent endpoint measurements are conducted with a microplate reader equipped with an HTRF-compatible filter set (ex: 320 (10) nM; em: 620 (10) and 665 (10) nM). A multiplexed cell viability assay is implemented on the same plates used for chemical testing using the Promega CellTiter-Glo 2.0 assay. […] After collecting conditioned medium samples on Day 3, the viability assay is immediately performed and luminescence readings measured on a microplate reader. […]
In the case of `CC(=O)S[C@@H]1CC2=CC(=O)CC[C@]2(C)[C@H]2CC[C@@]3(C)[C@@H](CC[C@@]34CCC(=O)O4)[C@H]12`, the call was inactive. On to `CC(C)(c1ccc(O)cc1)c1ccc(O)cc1`, for which the AC50 was 37 µM (active). Same read-out and setting: the same measure for `C=CCOC(Cn1ccnc1)c1ccc(Cl)cc1Cl` (stereo not given): 0.447 µM (active). As to `CCCCOCCOCCOCc1cc2c(cc1CCC)OCO2`, the result was inactive.

Tested on in a further test: not listed separately
Put plainly: CCTE_Deisenroth_H295R-HTRF_384WELL_TESTOSTERONE: CCTE's H295R-HTRF Assay Evaluation of Testosterone Concentration, Deisenroth Lab (AID 2284373; active = hit-call score of the fitted dose curve at least 0.9, where 1 is the maximum; inactive = score below 0.9). The following applies: actives raise or lower the signal. The gist of the method: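 Testosterone secreted into medium was quantified by direct HTRF immunoassay after a 48 h treatment of H295R adrenocortical cells (nine concentrations, 0.001–100 uM final). Gain or loss fitted relative to DMSO; CellTiter-Glo viability read on same plates.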
`CC(=O)S[C@@H]1CC2=CC(=O)CC[C@]2(C)[C@H]2CC[C@@]3(C)[C@@H](CC[C@@]34CCC(=O)O4)[C@H]12`: the AC50 was 1.28 µM (active). As to `CC(C)(c1ccc(O)cc1)c1ccc(O)cc1`, the AC50 is 0.804 µM (active). Turning to `C=CCOC(Cn1ccnc1)c1ccc(Cl)cc1Cl` (stereo not given), the AC50 is 1.87 µM (active). `CCCCOCCOCCOCc1cc2c(cc1CCC)OCO2`: the compound was classed as inactive.

Tested on in another test: not listed separately
Put plainly: CCTE_Deisenroth_H295R-HTRF_384WELL_CTOX: Cytotoxicity Assessment in CCTE's H295R-HTRF Assay, Deisenroth Lab (AID 2284380).
Settings: not given
The procedure:
CCTE_Deisenroth_H295R-HTRF_384WELL assay is a cell-based, multiplex-readout assay that uses H295R, a human adrenocortical carcinoma cell line, with measurements taken at 48 hours after chemical dosing in a 384-well microplateCCTE_Deisenroth_H295R-HTRF_384WELL_CTOX is one of 3 assay components measured in the CCTE_Deisenroth_H295R-HTRF_384WELL assay (2 hormones and 1 viability components). It is designed to make measurements of adenosine triphosphate (ATP), a form of viability reporter, as detected with luminescence intensity signals by CellTiter-Glo 2.0 cytotoxicity assay technology.This assay endpoint, CCTE_Deisenroth_H295R-HTRF_384WELL_CTOX, was analyzed in the positive fitting direction relative to DMSO as the negative control and baseline of activity. Using a type of viability reporter, loss-of-signal activity using CellTiter-Glo 2.0 technology was used to understand viability in the H295R cell line at 48hr of chemical exposure. To generalize the intended target to other relatable targets, this assay endpoint is annotated to the cell cycle intended target family, where the subfamily is cytotoxicity
as §1, with “specifications (EPA 2011, OECD 2011).” for “specifications7,13.”
In the case of `CC(=O)S[C@@H]1CC2=CC(=O)CC[C@]2(C)[C@H]2CC[C@@]3(C)[C@@H](CC[C@@]34CCC(=O)O4)[C@H]12`, the call was inactive.

Turning to `CC(C)(c1ccc(O)cc1)c1ccc(O)cc1`, the AC50 is 15 µM (active). The same measure, in the same setting: the same measure for `C=CCOC(Cn1ccnc1)c1ccc(Cl)cc1Cl` (stereo not given): 84.6 µM (active).

In the case of `CCCCOCCOCCOCc1cc2c(cc1CCC)OCO2`, the outcome was inactive.
